Test results taken from PubChem BioAssay AID1159580 (chemical genetic matrix, 2015).
The whole screen tested about 5,500 compounds, of which about 2,000 (36%) were called active. Roughly 18% stayed inconclusive and do not appear here. No stated cut-off is given here; in the data, active means normalized growth mostly below about 0.91 (no sharp cut-off); inconclusive means no clear call, values can overlap the other calls; inactive means mostly above about 0.92. The list shows a part of the results.

Assay: chemical genetic growth profiling, strain panel (AID 1159580);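 further: tested at 20 µM; growth read once vehicle control cultures reached saturation at 30 °C; 1 = growth at the plate median or of vehicle wells; lower values mean less growth of the strain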
Conditions: S. cerevisiae deletion strains, growth OD

Measured: normalized growth

C/C(=C\c1ccc(C(=O)O)cc1)c1ccc2c(c1)C(C)(C)CCC2(C)C
inactive: locus YAL040C, strain CLN3, hits give low values 1.04 | locus YCL061C, strain MRC1 (second series), hits give low values 1.02 | locus YDR150W, strain NUM1, hits give low values 1.01 | locus YDR363W, strain ESC2, hits give low values 1.02 | locus YER002W, strain NOP16, hits give low values 1 | locus YJR075W, strain HOC1, hits give low values 1.01 | locus YMR263W, strain SAP30, hits give low values 1.01 | locus YMR307W, strain GAS1, hits give low values 1.02 | locus YNL128W, strain TEP1, hits give low values 0.994 | locus YNL175C, strain NOP13, hits give low values 0.994 | locus YNL197C, strain WHI3, hits give low values 0.965 | locus YNL224C, strain SQS1, hits give low values 1 | locus YNL322C, strain KRE1, hits give low values 1.03 | locus YOR083W, strain WHI5 (second series), hits give low values 1.01 | locus YPL241C, strain CIN2, hits give low values 1.01
